Data on 37 molecules can be found in PubChem BioAssay (NCATS).

Records with an inconclusive call do not appear. Values without a mark were called inactive. Calls of active or inactive are those of the source. The call rests on the fitted dose curve; in most records, active means well fitted inhibition curve with a large enough effect; inconclusive means small, poorly fitted or top-dose-only effect; inactive means flat fitted curve, though single readings scatter.
On the % scale 0 is the no-effect control and ±100 the full control effect; potency means the concentration at half of the fitted maximal effect.

Sequence of Ubiquitin carboxyl-terminal hydrolase 1 (Homo sapiens) (O94782 whole entry, looked up): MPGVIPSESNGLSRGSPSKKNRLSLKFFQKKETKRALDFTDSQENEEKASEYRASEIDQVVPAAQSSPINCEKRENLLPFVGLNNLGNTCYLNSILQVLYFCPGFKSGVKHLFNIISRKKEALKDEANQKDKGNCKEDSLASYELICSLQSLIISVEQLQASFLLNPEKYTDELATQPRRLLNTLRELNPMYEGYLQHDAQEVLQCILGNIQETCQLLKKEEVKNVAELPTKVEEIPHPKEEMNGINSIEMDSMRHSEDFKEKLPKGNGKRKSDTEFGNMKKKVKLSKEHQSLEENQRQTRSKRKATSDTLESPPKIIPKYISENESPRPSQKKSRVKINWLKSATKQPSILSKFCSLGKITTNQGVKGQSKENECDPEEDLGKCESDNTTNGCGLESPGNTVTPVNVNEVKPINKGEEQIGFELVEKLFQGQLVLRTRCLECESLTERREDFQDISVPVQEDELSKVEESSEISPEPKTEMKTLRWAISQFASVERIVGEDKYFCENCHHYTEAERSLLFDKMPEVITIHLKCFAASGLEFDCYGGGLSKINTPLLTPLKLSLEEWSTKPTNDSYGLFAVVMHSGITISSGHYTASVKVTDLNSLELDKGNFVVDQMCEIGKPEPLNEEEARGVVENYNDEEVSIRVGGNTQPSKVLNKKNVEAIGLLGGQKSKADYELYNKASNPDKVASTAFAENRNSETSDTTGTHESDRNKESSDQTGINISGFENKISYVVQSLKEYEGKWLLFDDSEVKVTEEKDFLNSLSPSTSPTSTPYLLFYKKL

This assay addresses Ubiquitin carboxyl-terminal hydrolase 1 (Homo sapiens) (UniProt O94782). Put plainly: Inhibitors of USP1/UAF1: Pilot qHTS (AID 504865). Further: nearly all actives have a fitted effect of over 35% in size.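 On activity change, negative = inhibition: rhodamine fluorescence freed from ubiquitin-rhodamine substrate followed over time; top concentration of the series differs between compounds.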 The conditions noted are these: purified USP1/UAF1, Ub-rhodamine cleavage fluorescence; series mostly up to 114 µM; activity change, negative = inhibition: at the top concentration. The method in brief: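 USP1/UAF1 complex at 1 nM preincubated 15 min at room temperature with compound, then Ub-Rho substrate added at 150 nM final. Fluorescence (480/540 nm) read kinetically in 50 mM HEPES pH 7.8, 0.5 mM EDTA, 1 mM TCEP, 0.1 mg/ml BSA, 0.01% Tween-20.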
With `CC(=O)NC(=O)c1ccccc1O`, the “activity change, negative = inhibition” value is -6.47%.
`COc1cc(C)nc(-n2nc(C)cc2OC)n1`: the “activity change, negative = inhibition” value is 0.535% [at 54.9 µM].
Still for that read-out and setting: in the case of `CN(C)CCN1C(=O)c2ccccc2N(C)c2ccccc21` it was 3.73%; in that of `COc1cc(NS(=O)(=O)c2ccc(N)cc2)ncn1`, -1.92% [at 54.9 µM].
In the case of `O=C(NCCc1c[nH]c2ccccc12)c1cccnc1`, the “activity change, negative = inhibition” value is -1.64%.
The same measure, in the same setting: in the case of `Cc1c(-c2ccccc2)oc2c(C(=O)OCCN3CCCCC3)cccc2c1=O` it was 3.67% [at 54.9 µM].
Still for that read-out and setting: next, `NC(=O)n1c(O)c(C(=O)c2cccs2)c2cc(Cl)ccc21`: -14.1%.
Consider `O=C(CCN1CCN2CCCC2C1)N1c2ccccc2Sc2ccc(Cl)cc21` (configuration not stated), for which the “activity change, negative = inhibition” value is -13.1%.
In the case of `CCNC(=O)/C=C/c1cccc(Br)c1`, the “activity change, negative = inhibition” value is -9.85%.
As to `CCN1/C(=C/C=C/c2sc3ccccc3[n+]2CC)Sc2ccccc21`, the Potency was 44.7 µM (active).
For `Cc1cccc(C)c1NC(=O)CN1CCCC1`, the “activity change, negative = inhibition” value was -6.69%.
Same read-out and setting: in the case of `C[N+]1(C)CCC(=C(c2ccccc2)c2ccccc2)CC1` it was -5.23% [at 54.9 µM]; in that of `CC(C)Cc1ccc(CC(=O)O)cc1`, -4.45%; in that of `CC(=O)Nc1ccc(OCC(O)CNC(C)C)cc1` (configuration not stated), -4.11%.
Same read-out and setting: in the case of `CCNC(=O)NCc1cccc(Cl)c1` it was -7.13%.
The same measure, in the same setting: next, `CN1CCC[C@@H]1CCO[C@](C)(c1ccccc1)c1ccc(Cl)cc1`: -13% [at 54.9 µM]; `NS(=O)(=O)c1cc(C(=O)O)cc(N2CCCC2)c1Oc1ccccc1`: 2.37% [at 54.9 µM]; `CCC1Nc2cc(Cl)c(S(N)(=O)=O)cc2S(=O)(=O)N1` (configuration not stated): -5.99%.
For the molecule `O=C(O)CCC(=O)Nc1ccc(S(=O)(=O)Nc2nccs2)cc1`, the “activity change, negative = inhibition” value was -7.08% [at 54.9 µM].
For `CCN(CC)CCNc1ccc(CO)c2sc3ccccc3c(=O)c12`, the “activity change, negative = inhibition” value is -4.24% [at 54.9 µM].
On to `CN(C)CCOC(c1ccc(Cl)cc1)c1ccccn1` (configuration not stated), for which the Potency entry was “inactive”.
For `COc1ccc(C(=O)c2ccccc2O)c(O)c1`, the “activity change, negative = inhibition” value is 6.04% [at 54.9 µM].
In the case of `Nc1ccc(S(=O)(=O)Nc2cnc3ccccc3n2)cc1`, the Potency result was “inactive”.
As for `CC(=O)Nc1ccc(CC(=O)O)cc1`, the “activity change, negative = inhibition” value was -0.304%.
In the case of `CC(C)NCC(O)c1ccc2ccccc2c1` (configuration not stated), the Potency entry was “inactive”.
Take `NC(=S)N/N=C/c1cccnc1`: the “activity change, negative = inhibition” value is -7.81%.
The same measure, in the same setting: in the case of `CCc1ccc(C(=O)C(C)CN2CCCCC2)cc1` (configuration not stated) it was -12.8%.
As for `CC1(COc2ccc(CC3SC(=O)NC3=O)cc2)CCCCC1` (configuration not stated), the Potency is 20 µM (active).
In the case of `COc1cc(O)c(C(=O)c2ccccc2)cc1S(=O)(=O)O`, the “activity change, negative = inhibition” value was -5.86%.
As for `CCc1oc2ccccc2c1C(=O)c1cc(Br)c(O)c(Br)c1`, the Potency is 31.6 µM (active).
The same measure, in the same setting: in the case of `COc1cc(N)c(Cl)cc1C(=O)NC1CCN(Cc2ccccc2)CC1` it was “inactive”.
Take `OC1C(O)C(O)C(O)C(O)C1O` (configuration not stated): the “activity change, negative = inhibition” value is -2.83%.
The same measure, in the same setting: in the case of `CCN(CC)CCOC(=O)C(Cc1cccc2ccccc12)CC1CCCO1` (configuration not stated) it was 4.17%; in that of `CN1CCN(c2cc3c(cc2F)c(=O)c(C(=O)O)cn3-c2ccc(F)cc2)CC1`, -4.79%.
Regarding `CC(C)Nc1cccnc1N1CCN(C(=O)c2cc3cc(NS(C)(=O)=O)ccc3[nH]2)CC1`, the “activity change, negative = inhibition” value was -11%.
The same measure, in the same setting: in the case of `Cc1ccccc1OCC(O)CO` (configuration not stated) it was -10.1%.
Take `CCN(CC)CCNC(=O)c1cc(Br)c(N)cc1OC`: the “activity change, negative = inhibition” value is -7.02%.
